Data reported in PubChem BioAssay (NCI).
The panel holds about 83,000 compounds, 20% with a hit somewhere; the sample as a whole holds those more often.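 Step 1: grow cells in 96-well plates. Step 2: add test compound at a single concentration. Step 3: incubate 48 h. Step 4: record percent growth.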 A number with no mark means an inactive call. The source made the active and inactive calls. How the source made its calls: active means growth percent below 10; inactive means the rest.

Legend:
Assay in all cases: NCI-60 one-dose screen, 48 h (100 = growth as untreated, 0 = no growth, -100 = all killed)
Settings in all cases: 10 µM unless noted
[1] = system: DU-145 prostate
[2] = system: K-562 leukemia
[3] = system: MALME-3M melanoma
[4] = system: MDA-MB-231 breast
[5] = system: SF-268 CNS
[6] = system: SF-295 CNS
[7] = system: SF-539 CNS
[8] = system: UACC-257 melanoma
[9] = system: M14 melanoma
[10] = system: HCT-15 colon
[11] = system: HT29 colon
[12] = system: SNB-75 CNS
[13] = system: SNB-19 CNS
[14] = system: U251 CNS
[15] = system: PC-3 prostate
[16] = system: SK-MEL-5 melanoma
[17] = system: UACC-62 melanoma
[18] = system: LOX IMVI melanoma
[19] = system: SK-MEL-28 melanoma

Structure (SMILES)	growth [1]	growth [2]	growth [3]	growth [4]	growth [5]	growth [6]	growth [7]	growth [8]	growth [9]	growth [10]	growth [11]	growth [12]	growth [13]	growth [14]	growth [15]	growth [16]	growth [17]	growth [18]	growth [19]
COc1cc(C2CC(c3cccc(Nc4ccncc4)c3)=NN2C(C)=O)cc(OC)c1OC (stereo not drawn)	107%	34.7%	80%	92.8%	94.4%	94.9%	89.1%	91.5%	100%	98%	78.5%	67.4%	93%	91.5%	84.2%	89.9%	93.9%	85.3%	96.6%
C/C(=C(/c1ccccc1)c1ccc(OCC(O)CNCCN2CCOCC2)cc1)c1ccccc1 (stereo not drawn)	67.8%	2.44% (active)	-71.2% (active)	29.4%	78.5%	71.2%	72.8%	-27.5% (active)	92.6%	4.47% (active)	3.2% (active)	65.8%	91.2%	32.6%	65.4%	29%	62.8%	18.7%	-86.2% (active)
CS(=O)(=O)c1ccc(-c2cc3c(oc2=O)-c2ccccc2OC3O)cc1 (stereo not drawn)	87.1%	81%	101%	98.7%	96.6%	75.7%	90.2%	-3.93% (active)	101%	94.4%	105%	84.6%	89%	97.7%	89.8%	101%	92.2%	98%	101%
COc1ccc(/C=C(/c2ccccc2)[N+](=O)[O-])cc1	-85.5% (active)	-7.82% (active)	-44.2% (active)	-49.3% (active)	47.6%	33.2%	-89.2% (active)	-0.12% (active)	42.8%	-35% (active)	-26.7% (active)	-85.5% (active)	-19% (active)	-95.4% (active)	-56.7% (active)	-91.5% (active)	-17.6% (active)	-89.6% (active)	-17.7% (active)
COc1cc(-c2nc3occn3c2-c2ccnc(NCCNS(=O)(=O)c3ccc(Cl)cc3)n2)ccc1F	89.8%	58.9%	80.1%	78.3%	68.4%	88.6%	85.4%	90.2%	86%	74.7%	53.1%	69.1%	91.6%	90%	56.4%	–	57.1%	81.9%	102%
CN1CCN(CCCNc2nccc(-c3c(-c4ccc(F)c(O)c4)nc4sccn34)n2)S1(=O)=O	97.7%	66%	-10.4% (active)	70.8%	104%	101%	113%	33.8%	20%	108%	57.7%	122%	114%	–	86.9%	72.6%	11.5%	50.7%	–
c1ccc(Cn2nc3c(c2-c2ccccc2)-c2oncc2CC3)cc1	112%	73.2%	89%	96.8%	107%	76.7%	110%	92.1%	98.2%	99.3%	96.3%	84.6%	102%	87.9%	68.5%	84.8%	–	90.2%	94.4%
CC(=O)c1c[nH]c2ccc(-c3ccnc(Nc4ccc(NC(=O)C5CCCC5)c(CN5CCOCC5)c4)n3)cc12	-1.77% (active)	5.74% (active)	-81.8% (active)	-8.4% (active)	-41.7% (active)	-46.2% (active)	-84.6% (active)	-27.5% (active)	-67.7% (active)	-21.9% (active)	6.97% (active)	-81.4% (active)	-6.49% (active)	–	2.51% (active)	-74.6% (active)	-90.1% (active)	-54.2% (active)	-62.4% (active)
COc1cc(CNC(=O)CCCCC[P+](c2ccccc2)(c2ccccc2)c2ccccc2)c(OC)c2c1OCO2	81.1%	20.8%	55.5%	72.8%	66.9%	87.2%	73.1%	21.2%	76.2%	99.8%	45.2%	68.5%	53.6%	63.7%	63.2%	84.3%	–	61%	42.1%
COc1cccc2cc(-c3cc4ccccc4[nH]3)/c(=N/C(=S)Nc3ccc(C)cc3)oc12	66.4%	80.4%	66.6%	39.4%	72.3%	79.5%	45.7%	103%	95%	72%	86.3%	-8.91% (active)	52.8%	–	55.6%	73.8%	65.7%	71.2%	–
O=C(CN1CCOCC1)Nc1ccc2ncnc(Nc3ccc(Oc4cccc(F)c4)c(Cl)c3)c2c1	48.3%	56.8%	88.3%	74.3%	70.9%	84.2%	85%	89.1%	74.5%	72.8%	83.5%	79.5%	73.2%	85.7%	59.3%	68.5%	–	80.4%	83%
COc1ccc(C(=O)c2cc3c(N)c(C(=O)Nc4ccc(Cl)cc4)sc3nc2C)cc1	90.1%	31.1%	58.7%	81.2%	56.4%	89.3%	71.9%	77.3%	61.5%	55.9%	54.2%	4.28% (active)	67%	61.7%	78.7%	–	78.6%	82.6%	82.6%
Clc1ccc(C2CC(c3cccc(Nc4ccncc4)c3)=NN2c2cc(Cl)cc(Cl)c2)cc1 (stereo not drawn)	48%	1.88% (active)	62.8%	71.5%	83.8%	70.5%	81.9%	88.8%	-63.9% (active)	-25.2% (active)	5.22% (active)	82.8%	89.2%	–	48.9%	88.9%	101%	-44.6% (active)	74.2%
Cn1c(COC(=O)N2CCCCC2)nc2c(N3CCOCC3)nc(-c3ccccc3)nc21	-87% (active)	3.43% (active)	-85.2% (active)	-71.6% (active)	-78.5% (active)	21.6%	-91.9% (active)	-76.3% (active)	-59.8% (active)	-43% (active)	-33.4% (active)	-85.4% (active)	17.7%	-70.9% (active)	-57.5% (active)	-95.6% (active)	–	-90.4% (active)	-96.8% (active)
COc1ccc(C(O)c2cc3c(N)c(C(=O)Nc4cccc(OC)c4)sc3nc2C)cc1 (stereo not drawn)	6.75% (active)	7.83% (active)	52.3%	12.1%	27%	3.76% (active)	-12% (active)	49.7%	11.8%	15.6%	2.47% (active)	-2.98% (active)	36.1%	9.2% (active)	16.2%	-35.4% (active)	–	30.8%	59%
CCCCCCCCCCCCCCCCCCOc1ccccc1N	62%	86.6%	102%	24.7%	56.6%	54.3%	20.5%	55.4%	72.9%	85.6%	92.5%	82.8%	87.1%	–	21.3%	98.2%	88.5%	38.6%	96.9%
COc1cnccc1-c1nc2ccc3[nH]ncc3c2c2c1CCCC2	62.7%	42.2%	73.8%	68.2%	61.3%	60.5%	35.7%	87.5%	46.3%	46.1%	51.8%	24.1%	85.3%	83.9%	68.2%	–	38.1%	31.7%	58.6%
